Compounds with a hit are over-represented: about 2.9% of the library has one in this group of screens.
ADAM17 inh: ADAM17 inhibitors, primary screen, biochemical, QFRET | inhibition, % at 6.95 µM | Disintegrin and metalloproteinase domain-containing protein 17 (Homo sapiens), P78536 | recombinant ADAM17, EDANS/DABCYL FRET peptide cleavage | hit rate 0.83% among 370,000;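 active = inhibition above the mean of compounds lying between control limits plus 3 SD, set per campaign, cut at about 8.5% in these data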
ADAM10 inh: human ADAM10 inhibitors, primary screen, biochemical, QFRET, HTS. Disintegrin and metalloproteinase domain-containing protein 10 (Homo sapiens), O14672. recombinant ADAM10, EDANS/DABCYL FRET peptide cleavage, 3 h. inhibition, % at 7 µM. hit rate 0.62% among 370,000;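 active = inhibition above a per-campaign cutoff equal to the mean of compounds falling between control-based bounds plus 3 SD, cut at about 20% in these data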
PLC-beta3 inh: human PLC-beta3 inhibitors, primary screen, biochemical, fluorescence; inhibition, % at 12.2 µM; 1-phosphatidylinositol 4,5-bisphosphate phosphodiesterase beta-3 (Homo sapiens), Q01970; hit rate 0.18% among 370,000; Purified PLC-beta3, fluorogenic substrate; in the data active = inhibition above about 11%
proKLK7 act: proKLK7 zymogen activators, primary screen, biochemical, fluorescence intensity. Kallikrein-7 (Homo sapiens), P49862. purified proKLK7, EDANS-DABCYL substrate fluorescence; 100% is mature enzyme control, 0% vehicle. activation, % at 7 µM. hit rate 0.9% among 370,000. AID 652039, 2013;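 active = activation above the mean of all tested compounds plus 3 SD, computed per campaign excluding outliers beyond control limits, cut at about 13% in these data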
PLC-gamma1 inh: PLC-gamma1 enzyme inhibitors, primary screen, biochemical, fluorescence, purified enzyme | fluorogenic substrate | AID 720700, 2013 | inhibition, % at 12.2 µM | hit rate 0.84% among 370,000 | 1-phosphatidylinositol 4,5-bisphosphate phosphodiesterase gamma-1 (Homo sapiens), P19174; in the data active = inhibition above about 9.5%
Target sequence (P19174 whole entry, looked up): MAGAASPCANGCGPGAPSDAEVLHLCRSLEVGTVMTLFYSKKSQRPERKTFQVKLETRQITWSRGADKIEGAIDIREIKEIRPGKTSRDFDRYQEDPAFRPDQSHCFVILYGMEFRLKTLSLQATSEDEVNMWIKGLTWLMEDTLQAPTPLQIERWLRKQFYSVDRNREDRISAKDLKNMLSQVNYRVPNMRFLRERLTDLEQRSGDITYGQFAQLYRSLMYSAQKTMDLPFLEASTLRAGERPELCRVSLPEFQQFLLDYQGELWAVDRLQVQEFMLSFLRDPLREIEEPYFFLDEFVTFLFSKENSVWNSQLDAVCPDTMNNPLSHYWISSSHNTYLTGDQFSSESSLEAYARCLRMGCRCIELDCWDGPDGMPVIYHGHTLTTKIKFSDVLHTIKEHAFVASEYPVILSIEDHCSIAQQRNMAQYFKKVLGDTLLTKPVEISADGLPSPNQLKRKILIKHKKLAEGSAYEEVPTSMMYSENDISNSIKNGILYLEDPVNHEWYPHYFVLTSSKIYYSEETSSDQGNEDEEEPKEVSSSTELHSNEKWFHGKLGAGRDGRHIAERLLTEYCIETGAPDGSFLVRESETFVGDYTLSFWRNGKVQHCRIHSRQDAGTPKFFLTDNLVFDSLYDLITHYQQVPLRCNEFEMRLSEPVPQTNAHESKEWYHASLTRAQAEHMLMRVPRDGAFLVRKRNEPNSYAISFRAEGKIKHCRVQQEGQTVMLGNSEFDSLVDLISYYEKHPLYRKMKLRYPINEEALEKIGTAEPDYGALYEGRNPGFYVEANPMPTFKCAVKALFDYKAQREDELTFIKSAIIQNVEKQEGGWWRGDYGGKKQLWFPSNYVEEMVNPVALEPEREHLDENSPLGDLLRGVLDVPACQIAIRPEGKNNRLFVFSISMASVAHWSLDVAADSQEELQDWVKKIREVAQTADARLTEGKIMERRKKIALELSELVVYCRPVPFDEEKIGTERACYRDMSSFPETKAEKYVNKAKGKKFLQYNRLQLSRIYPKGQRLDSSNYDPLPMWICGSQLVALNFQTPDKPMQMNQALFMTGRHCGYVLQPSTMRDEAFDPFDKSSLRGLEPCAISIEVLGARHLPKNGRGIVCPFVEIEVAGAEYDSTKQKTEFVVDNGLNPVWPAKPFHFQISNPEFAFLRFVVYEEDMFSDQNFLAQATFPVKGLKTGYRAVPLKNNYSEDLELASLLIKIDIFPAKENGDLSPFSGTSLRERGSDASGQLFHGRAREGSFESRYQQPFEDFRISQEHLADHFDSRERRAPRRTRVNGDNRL
ADAM10 ctr: ADAM10 inhibitors, counter-screen for ADAM17 exosite inhibitor project, biochemical, FRET, human ADAM10 | shares compounds with ADAM17 inh | recombinant ADAM10, EDANS/DABCYL FRET peptide cleavage, 3 h | inhibition, % at 6.95 µM | hit rate 47% among 2,900;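 active = mean inhibition over the triplicate runs exceeds the activity threshold set in the earlier primary screen, cut at about 20% in these data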
ADAM17 confirm: ADAM17 inhibitors, hit retest, confirmation, biochemical, QFRET peptide cleavage; shares compounds with ADAM17 inh; inhibition, % at 6.95 µM; AID 743257, 2014; recombinant ADAM17, EDANS/DABCYL QFRET peptide cleavage; hit rate 65% among 2,900;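 active = mean inhibition across replicates above the hit cutoff set in the primary screen, cut at about 8.5% in these data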
Large screens that a line does not name were inactive (follow-up assays come after a bar, where shown); ! = repeats disagree.

Cc1cccn2c(=O)c3cc(C(=O)NCCc4ccccc4)c(=N)n(CC4CCCO4)c3nc12 (stereo unspecified)	none
O=C(Cn1c2ccccc2c(=O)c2ccccc21)N/N=C/c1ccc(N2CCCC2)c([N+](=O)[O-])c1	none
Cc1cc(C)cc(Nc2ccc(C(=O)O)cc2N)c1	none
COc1ccc(C)cc1NC(=O)NNC(=O)C(C)Oc1ccc([N+](=O)[O-])cc1 (stereo unspecified)	ADAM17 inh 9.0 | ADAM10 ctr inactive | ADAM17 confirm 9.0
CCN(CC)c1ccc2cc(-c3nc4ccccc4n3C)c(=O)oc2c1	none
CN(Cc1ccccc1)C(=O)COC(=O)C1CCN(S(=O)(=O)c2cccs2)CC1	none
COc1c(OC(C)=O)ccc(/C=C/c2ccc3cccc(OCc4ccccc4)c3n2)c1[N+](=O)[O-]	ADAM17 inh 9.7 | ADAM10 ctr inactive | ADAM17 confirm 9.2
Cc1ccc(S(=O)(=O)N2CCOC2CNC(=O)C(=O)NCCCc2ccccc2)cc1 (stereo unspecified)	ADAM17 inh 9.3 | ADAM10 ctr 22 | ADAM17 confirm 21
O=C(N/N=C/c1ccco1)/C(=C/c1cccc([N+](=O)[O-])c1)NC(=O)c1ccccc1	none
CC1CC(C)CN(CCCNC(=O)CN2C(=O)CSc3ccc(S(=O)(=O)N4CCCCC4)cc32)C1 (stereo unspecified)	ADAM17 inh 10.4 | ADAM10 ctr inactive | ADAM17 confirm 9.8
O=C(c1ccc(CS(=O)Cc2ccccc2Cl)o1)N1CCN(c2ccccn2)CC1 (stereo unspecified)	ADAM17 inh 12 | ADAM10 ctr inactive | ADAM17 confirm inactive
C=C(C)COc1ccc(-c2[nH]ncc2-c2ccc(OC)cc2)c(O)c1	none
C[C@@]12C(=O)N(c3cccc(Cl)c3)C(=O)N1[C@H](c1ccc(Cl)cc1)[C@@H]1C(=O)N(C3CCCCC3)C(=O)[C@@H]12	ADAM17 inh 10 | ADAM10 ctr 38 | ADAM17 confirm 22
CCCCN(CC)S(=O)(=O)c1ccc2c(c1)CCCN2C(C)=O	none
Cc1ccc(C(=O)COc2nc(C)cc(C)c2C#N)cc1	none
C[C@H](CO)N1C[C@H](C)[C@@H](CN(C)S(=O)(=O)c2cccs2)Oc2ccc(NC(=O)Nc3ccc(C(F)(F)F)cc3)cc2C1=O	ADAM17 inh 8.7, ADAM10 inh 29 | ADAM10 ctr 40 | ADAM17 confirm 23
O=C(Nc1cccc2oc(=O)ccc12)c1ccc([N+](=O)[O-])cc1[N+](=O)[O-]	none
N=c1c2c(ccn1CCCCc1ccccc1)Oc1ccc3ccccc3c1C2c1ccccc1 (stereo unspecified)	ADAM17 inh 9.6 (no result: proKLK7 act) | ADAM10 ctr 20 | ADAM17 confirm 14
O=C(COc1cccc2ccccc12)N/N=C/C=C/c1ccccc1	none
C/C(=N\NC(=O)c1c(Br)c(C)nn1C)c1ccc(NC(=O)C(C)Oc2ccc(Cl)cc2C)cc1 (stereo unspecified)	ADAM17 inh 9.1 | ADAM10 ctr inactive | ADAM17 confirm inactive
CCc1ccc(NS(=O)(=O)c2ccc3[nH]cc(C(=O)N4CCc5ccccc54)c(=O)c3c2)cc1	ADAM17 inh 10 | ADAM10 ctr inactive | ADAM17 confirm 11
Cc1ccc(NC(CNS(=O)(=O)c2ccc(Cl)cc2)c2ccccc2)cc1 (stereo unspecified)	ADAM17 inh 13.1 | ADAM10 ctr 30.7 | ADAM17 confirm 15.3
COc1ccc(CC(=O)N2CCC(Nc3nc4ccccc4n3Cc3ccc(F)cc3)CC2)cc1	ADAM17 inh 11 | ADAM10 ctr 21 | ADAM17 confirm 12
CCN(CC)C(=O)C1CC(=O)N(c2ccc(F)c(Cl)c2)C1 (stereo unspecified)	ADAM17 inh 9.5 | ADAM10 ctr inactive | ADAM17 confirm inactive
Cc1ccc(NC(=O)COc2ccc(Br)cc2CO)cc1	ADAM17 inh 9.3 | ADAM10 ctr inactive | ADAM17 confirm inactive
CCn1nc(C(=O)OCc2cccc(S(=O)(=O)N(C)C)c2)c2ccccc2c1=O	none
Cc1c(C(=O)N2CC3(CC(c4cccc(NC(=O)[C@H]5CCC(=O)N5)c4)=NO3)C[C@@H]2C(N)=O)cc([N+](=O)[O-])cc1[N+](=O)[O-] (stereo partly specified)	none
c1ccc(-c2nc(NCc3ccco3)c3oc4ccccc4c3n2)cc1	ADAM17 inh 9.0 | ADAM10 ctr 29 | ADAM17 confirm 19
O=C(CCOc1ccccc1)N1CCN(S(=O)(=O)c2ccccc2F)CC1	none
C[C@H](CO)N1C[C@H](C)[C@@H](CN(C)S(=O)(=O)c2ccc(F)cc2)Oc2ccc(NC(=O)Nc3ccc(C(F)(F)F)cc3)cc2C1=O	ADAM17 inh 9.0, ADAM10 inh 26 | ADAM10 ctr 37 | ADAM17 confirm 19
Cc1noc(C)c1C(=O)OCC(=O)Nc1ccccc1Oc1ccccc1	ADAM17 inh 8.7 | ADAM10 ctr inactive | ADAM17 confirm 11
CN(CC(=O)Nc1ccc(S(=O)(=O)N2CCCC2)cc1)Cc1cccc(Cl)c1Cl	ADAM17 inh 10 | ADAM10 ctr inactive | ADAM17 confirm inactive
CCOC(=O)C1=C(C)Nc2nc(=S)[nH]n2C1c1ccc(Cl)cc1 (stereo unspecified)	none
COc1ccc(CC(=O)N2CCC(c3ccccc3)C2)cc1 (stereo unspecified)	none
C/C(=N\Nc1nc2ccccc2[nH]1)c1cc2ccccc2o1	none
CC1(c2nnc(-c3cccc(Cl)c3)o2)CC(c2ccc(F)cc2)=NO1 (stereo unspecified)	ADAM17 inh 11.5 | ADAM10 ctr inactive | ADAM17 confirm inactive
O=C(CNC(=O)c1ccccc1F)N/N=C/c1cc(Br)ccc1OCc1ccccc1	ADAM17 inh 8.8 | ADAM10 ctr 32 | ADAM17 confirm 15
CC(=O)c1ccc(NC(=O)C(C)OC(=O)C2CCN(c3ccc(C(F)(F)F)cn3)CC2)cc1 (stereo unspecified)	ADAM17 inh 9.0 | ADAM10 ctr inactive | ADAM17 confirm 9.1
C[C@H]1CN([C@@H](C)CO)C(=O)Cc2cc(NC(=O)C3CC3)ccc2O[C@H]1CN(C)Cc1ccc(Oc2ccccc2)cc1	ADAM17 inh 9.3 | ADAM10 ctr 28.8 | ADAM17 confirm 18.8

Compound activity from PubChem BioAssay.
